Data as given in PubChem BioAssay AID1159580 (chemical genetic matrix, 2015).
About 2,000 (36%) of roughly 5,500 compounds were called active. About 18% were inconclusive and are not listed. No stated cut-off is given here; in the data, active means normalized growth mostly below about 0.91 (no sharp cut-off); inconclusive means no clear call, values can overlap the other calls; inactive means mostly above about 0.92. Some of the results follow.

Assay: chemical genetic growth profiling, strain panel (AID 1159580);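 further: tested at 20 µM; growth read once vehicle control cultures reached saturation at 30 °C; 1 = growth at the plate median or of vehicle wells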
Details: S. cerevisiae deletion strains, growth OD

Measured: normalized growth

CN1CCc2ccccc2Cc2[nH]c3ccccc3c2CC1
inactive: locus YAL013W, strain DEP1, stronger effect = lower value 1.01 | locus YAL040C, strain CLN3, stronger effect = lower value 1.04 | locus YCL061C, strain MRC1 (second series), stronger effect = lower value 1.01 | locus YDR150W, strain NUM1, stronger effect = lower value 1.01 | locus YDR363W, strain ESC2, stronger effect = lower value 0.97 | locus YER002W, strain NOP16, stronger effect = lower value 0.996 | locus YGR078C, strain PAC10, stronger effect = lower value 0.994 | locus YNL128W, strain TEP1, stronger effect = lower value 1.01 | locus YNL153C, strain GIM3, stronger effect = lower value 1.03 | locus YNL175C, strain NOP13, stronger effect = lower value 1.01 | locus YNL197C, strain WHI3, stronger effect = lower value 1.01 | locus YNL224C, strain SQS1, stronger effect = lower value 0.996 | locus YNL322C, strain KRE1, stronger effect = lower value 1.02 | locus YOR083W, strain WHI5 (second series), stronger effect = lower value 0.998 | locus YPL055C, strain LGE1, stronger effect = lower value 1.01 | locus YPL241C, strain CIN2, stronger effect = lower value 1.01
